Compounds with a hit are over-represented: about 19% of the library has one in this group of screens.
TDP1 cell CPT: growth inhibition of DT40 Tdp1-/-;hTDP1 cells with camptothecin (screen for TDP1 inhibitors) | chicken DT40 Tdp1-/-;hTDP1 cells + 20 nM CPT, ATP luminescence, 48 h | 420,000 compounds, 12% hits | Potency, µM (series often up to 46.2 µM), without a hit: at the highest dose activity change, negative = growth inhibition, usual class: inhibitors; further: potency means the concentration at half of the fitted maximal effect; on the % scale 0 is the no-effect control and ±100 the full control effect; nearly all actives have a fitted effect of over 55% in size
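Chicken DT40 Tdp1-/- cells stably complemented with human TDP1 were seeded at 400 cells/well in medium containing 20 nM camptothecin, exposed to pin-transferred compounds, and grown at 37 °C for at least 48 hr. Viability was read as ATP luminescence.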
TDP1 cell noCPT: qHTS for Inhibitors of human tyrosyl-DNA phosphodiesterase 1 (TDP1): qHTS in cells in absence of CPT. Potency, µM (series often up to 46.2 µM), inactives show at the top dose activity change, negative = growth inhibition, hits mostly inhibitors. 420,000 compounds, 15% hits. DT40 Tdp1-/- hTDP1 cells, no CPT, ATP luminescence, 48 h; further: potency means the concentration at half of the fitted maximal effect; on the % scale 0 is the no-effect control and ±100 the full control effect; nearly all actives have a fitted effect of over 55% in size
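Luminescent ATP content (CellTiter-Glo) served as the growth readout. Knockout chicken DT40 cells expressing human TDP1 were exposed to compounds without camptothecin for a minimum 48 hr at 37 °C.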
MCF10A rerep: DNA re-replication induction in MCF 10a cells; Potency, µM (titrated, usually from 46.1 µM), without a hit: at the highest dose activity, positive = re-replication, usual class: activators; MCF 10A DNA re-replication, Hoechst nuclear intensity, 48 h; AID 624296; 350,000 compounds, 2.9% hits; further: potency means the concentration at half of the fitted maximal effect; % of control where 0% means no effect; nearly all actives have a fitted effect of over 50% in size
SW480 rereplic: induces DNA re-replication in SW480 colon adenocarcinoma cells; SW480 DNA re-replication, Hoechst DNA content imaging, 48 h; Potency, µM (doses to about 46.1 µM), for the others: at the top dose re-replication activation, hits mostly activators; 340,000 compounds, 1.8% hits; further: potency means the concentration at half of the fitted maximal effect; % of control where 0% means no effect; nearly all actives have a fitted effect of over 55% in size
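Image-based read-out: total Hoechst fluorescence of nuclei (405 nm excitation, 500-530 nm emission), with hits raising the fraction of high-intensity nuclei. SW480 colon cells incubated 48 hr with compounds at 37 C.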
Chronic BCR inh: chronic active BCR signaling inhibition; ABC-DLBCL IkBa-CBG/CBR reporter, luminescence ratio, 4 h; Potency, µM (top dose mostly 46.1 µM), inactives show at the top dose activity change, negative = inhibition, usual class: inhibitors; 340,000 compounds, 0.05% hits; AID 493014; active means well fitted inhibition curve with a large enough effect in the signal ratio, with a control signal flat, not every such curve was filed as active; inconclusive means small, poorly fitted or top-dose-only effect, or effect the other way, or a change in a side signal; the % refers to the signal ratio;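 further: potency means the concentration at half of the fitted maximal effect; plate controls were basal doxycycline-induced cells for no effect and cells given 10 µM MG132 for full effect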
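Concentration-response series (up to 46 uM) were applied to TMD8 dual-reporter cells for 4 h at 37C with doxycycline. Green/red ratio, after filter-overlap correction, defined %Activity; red signal alone was normalised to basal cells and zero luminescence.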
IL1B secr inh: blocks inflammasome-driven IL-1 beta release; AID 743279; 360,000 compounds, 4.7% hits; activity change, % at 57.5 µM; THP-1 LPS/ATP IL-1B secretion, AlphaLISA, 16 h; stronger effect = lower value; in the data active means activity change below about -50%; inconclusive means mostly about -30% to -49%; further: on the % scale 0 is the no-effect control and ±100 the full control effect
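THP-1 cells pretreated 1 hr with compounds (up to 57.5 uM final), then stimulated with LPS (250 ng/mL final) plus ATP (1.25 mM final); secreted IL-1B measured by AlphaLISA after 16 hr, decreased signal indicating inhibition.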
The depositor's hits bear a star. Unless noted, the call rests on the fitted dose curve; in most records, active means well fitted curve in the direction sought with a large enough effect; inconclusive means small, poorly fitted or top-dose-only effect, or another doubt; inactive means no such curve, though single readings can be large; an effect the other way counts as inactive or inconclusive.

How did CCN(CCCNC(=O)CN1N=C(c2ccc(C)cc2)CCC1=O)c1ccccc1 do in these assays?
TDP1 cell CPT: inconclusive; TDP1 cell noCPT: 23µM*; Chronic BCR inh: inconclusive

Results for O=C(Nc1ccc2oc(-c3cccnc3)nc2c1)c1ccc(-c2ccccc2)o1 ?
TDP1 cell CPT: 12µM*; TDP1 cell noCPT: 9.2µM*

Results for Cc1ccc(-n2c3nc(=O)n(C)c(=O)c-3cc3ccccc32)c(C)c1 ?
TDP1 cell CPT: -13%; TDP1 cell noCPT: -1%

How did COc1ccc(-c2nnc(SCc3ccc(C(=O)O)cc3)n2C)cc1OC do in these assays?
TDP1 cell CPT: 1%; TDP1 cell noCPT: 0%; MCF10A rerep: 5%; SW480 rereplic: 6%; Chronic BCR inh: 4%; IL1B secr inh: 31

Results for O=C(Nc1c(-c2ccc(Cl)cc2)[nH][nH]c1=O)c1ccccc1Cl ?
TDP1 cell CPT: -1%; TDP1 cell noCPT: 9%; IL1B secr inh: 30

How did Cc1cc(C)cc(-n2c(C)c3c(C)nnc(C)c3c2C)c1 do in these assays?
TDP1 cell CPT: 8.2µM*; TDP1 cell noCPT: 7.3µM*; MCF10A rerep: 10%; SW480 rereplic: 23µM*; Chronic BCR inh: 0%; IL1B secr inh: -2

Results for C[N+](C)(C)CCN(Cc1ccc(Cl)cc1)c1ccccn1 ?
TDP1 cell CPT: 18µM*; TDP1 cell noCPT: 16µM*; MCF10A rerep: 6%; SW480 rereplic: -9%; Chronic BCR inh: 3%; IL1B secr inh: -28

Results for COc1ccc(CCNC(=O)c2ccc3c(c2)N(Cc2ccc(F)cc2)C(=O)CS3)cc1OC ?
TDP1 cell CPT: 15µM*; TDP1 cell noCPT: 16µM*; Chronic BCR inh: inconclusive

How did Cc1ccc(NC(=O)c2ccc(C#CC3(O)CCCCC3)cc2)cc1C do in these assays?
TDP1 cell CPT: 23µM*; TDP1 cell noCPT: 16µM*; MCF10A rerep: 2%; SW480 rereplic: 0%; Chronic BCR inh: 1%; IL1B secr inh: 2

What do the screens show for `Cc1ccc(S(=O)(=O)N/N=C/c2ccccc2F)cc1[N+](=O)[O-]`?
TDP1 cell CPT: -7%; TDP1 cell noCPT: -1%; MCF10A rerep: -9%; SW480 rereplic: -18%; Chronic BCR inh: 3%; IL1B secr inh: -6

What do the screens show for `CS(=O)(=O)c1ncc(Cl)c(C(=O)Nc2ccc(N3CCOCC3)cc2)n1`?
TDP1 cell CPT: 1.2µM*; TDP1 cell noCPT: 1.1µM*; MCF10A rerep: -4%; SW480 rereplic: 10µM*; Chronic BCR inh: inconclusive; IL1B secr inh: -102*

Results for O=C(Nc1nccs1)C1CC(=O)N(Cc2ccco2)C1 (stereo unspecified) ?
TDP1 cell CPT: 5%; TDP1 cell noCPT: -4%; MCF10A rerep: -1%; SW480 rereplic: 2%; Chronic BCR inh: inconclusive; IL1B secr inh: 4

What do the screens show for `CCn1ncc(CN2CCCC(C(=O)c3cccc(OC(C)C)c3)C2)c1C` (stereo unspecified)?
TDP1 cell CPT: inconclusive; TDP1 cell noCPT: inconclusive; MCF10A rerep: 23µM*; SW480 rereplic: 0%; Chronic BCR inh: -3%; IL1B secr inh: 38

How did COc1ccc2c(c1)C(=NNc1ccc(C(=O)O)cc1)c1cc(OC)ccc1-2 do in these assays?
TDP1 cell CPT: inconclusive; TDP1 cell noCPT: 23µM*; MCF10A rerep: 4%; SW480 rereplic: -9%; Chronic BCR inh: inconclusive; IL1B secr inh: -3

Results for Cc1ccc(C)c(N2CCN(C(c3ccccc3)c3nnnn3C(C)(C)C)CC2)c1 (stereo unspecified) ?
TDP1 cell CPT: -80%; TDP1 cell noCPT: 18µM*; IL1B secr inh: -5

What do the screens show for `COC(=O)c1sccc1N/N=C/c1ccc(OC)c(OC)c1OC`?
TDP1 cell CPT: 5%; TDP1 cell noCPT: inconclusive; MCF10A rerep: 23µM*; SW480 rereplic: 11%; Chronic BCR inh: inconclusive; IL1B secr inh: -14

What do the screens show for `O=C(C[n+]1cccc(Br)c1)c1ccc(I)cc1`?
TDP1 cell CPT: 2.2µM*; TDP1 cell noCPT: -94%

How did COC(=O)C1CC(C(=O)OC)C2C(C(=O)OC)CC(C(=O)OC)C12 (stereo unspecified) do in these assays?
TDP1 cell CPT: 4%; TDP1 cell noCPT: -15%; MCF10A rerep: -2%; SW480 rereplic: -3%; IL1B secr inh: -16

How did COc1ccc(CNC(=O)CN2C(=O)CCSc3ccc(S(=O)(=O)N4CCCC4)cc32)cc1 do in these assays?
TDP1 cell CPT: -13%; TDP1 cell noCPT: 1%; MCF10A rerep: 2%; SW480 rereplic: -11%; Chronic BCR inh: 5%; IL1B secr inh: -16

What do the screens show for `Cc1cc(C)cc(NC(=S)N2CC(C)OC(C)C2)c1` (stereo unspecified)?
TDP1 cell CPT: 1%; TDP1 cell noCPT: 30%; MCF10A rerep: -1%; SW480 rereplic: 1%; Chronic BCR inh: 6%; IL1B secr inh: 7

What do the screens show for `COCC(=O)Nc1cc(C(=O)NC2C3CC4CC2CC(O)(C4)C3)cc2nc(-c3ccccc3)n(C)c12` (stereo unspecified)?
TDP1 cell CPT: -1%; TDP1 cell noCPT: -5%

How did COc1ccc(-c2onc(C)c2C)cc1S(=O)(=O)Nc1cccc(C#N)c1 do in these assays?
TDP1 cell CPT: 23µM*; TDP1 cell noCPT: 21µM*

What do the screens show for `Cc1ccc(C(=O)Nc2ccc3ccccc3c2)cc1`?
TDP1 cell CPT: -11%; TDP1 cell noCPT: -15%; MCF10A rerep: -5%; SW480 rereplic: -4%; Chronic BCR inh: inconclusive; IL1B secr inh: -25

What do the screens show for `O=C(NC(=S)Nc1ccc(N2CCCCC2)c(Cl)c1)c1cccs1`?
TDP1 cell CPT: 7.3µM*; TDP1 cell noCPT: 5.8µM*; MCF10A rerep: inconclusive; SW480 rereplic: 0%; IL1B secr inh: 7

How did CCOC(=O)c1[nH]c2ccc(OC)cc2c1NC(=S)N1CCN(c2ccccc2OC)CC1 do in these assays?
TDP1 cell CPT: 5.2µM*; TDP1 cell noCPT: 8.2µM*; MCF10A rerep: inconclusive; SW480 rereplic: inconclusive; Chronic BCR inh: inconclusive; IL1B secr inh: -3

What do the screens show for `C[C@H]1CN=C(N(C)C)N1CCC1CCCCC1`?
TDP1 cell CPT: inconclusive; TDP1 cell noCPT: 16µM*; MCF10A rerep: -15%; SW480 rereplic: 7%; Chronic BCR inh: -2%; IL1B secr inh: 12

Compound activity from PubChem BioAssay.
